This is an account of results in PubChem BioAssay (NCATS).

Assay [1] is described as follows: HPAF-II 24hr Apoptosis Induction qHTS against the NCATS CANVASS Library (AID 1347356). The procedure, abridged:
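Luminescent caspase-3/7 signal (DEVD substrate, Caspase-Glo) served as read-out, taken 15 min after reagent addition to HPAF-II cells exposed 24 h to compounds.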

Assay [2] in a line: HEK293 18hr Apoptosis Induction qHTS against the NCATS CANVASS Library (AID 1347357). The essentials: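 Caspase-3/7 luminescence (DEVD substrate, Caspase-Glo) after 18 h compound exposure of HEK293 cells, 500 cells/well; 11-point series; doxorubicin titration as control.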
In general terms: qHTS replaces the single test concentration by a dilution series.

Assay [3] can be described thus: HPAF-II 12hr Apoptosis Induction qHTS against the NCATS CANVASS Library (AID 1347358). The essentials: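 500 HPAF-II cells/well; cmpds 11-pt; 12 hr, 37 degrees C/5% CO2; Caspase-Glo 3/7 added, 15 min RT dark; luminescence read. Doxorubicin titration as control.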
Assay [4] in a line: HEK293 24hr Apoptosis Induction qHTS against the NCATS CANVASS Library (AID 1347359). The essentials: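 Caspase-3/7 activation measured as luminescence from the DEVD-based Caspase-Glo reagent, 15 min at room temperature, following 24-hour compound treatment of HEK293 cells.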
Assay [5] is described as follows: HPAF-II 18hr Apoptosis Induction qHTS against the NCATS CANVASS Library (AID 1347360). The essentials:
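Caspase-Glo 3/7 luminescence (DEVD substrate) after 15 min RT; HPAF-II, 500 cells/well, 18 h compound exposure at 37 degrees C, qHTS series; doxorubicin control 0.1nM - 4uM.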

Assay [6] can be described thus: HEK293 12hr Apoptosis Induction qHTS against the NCATS CANVASS Library (AID 1347361). The essentials: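 500 HEK293 cells/well; cpds pin-transferred, 11-pt conc series; 12 h, 37 degrees C/5% CO2; Caspase-Glo 3/7 added, 15 min RT dark; luminescence.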
Assay [7] deals with Luciferin 4-monooxygenase (Photinus pyralis) (UniProt P08659). Put plainly: Firefly luciferase counterscreen qHTS: Assay Interference Panel against the NCATS CANVASS Library (AID 1347363). Note: series mostly up to about 57 µM. The essentials: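 Luminescence inhibition readout: compounds (11-point qHTS) sat 15 min at room temperature with substrate mix (0.013 mM luciferin and ATP), then firefly luciferase was added and signal read 5 min later.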
Sequence of Luciferin 4-monooxygenase (Photinus pyralis) (P08659 whole entry, looked up): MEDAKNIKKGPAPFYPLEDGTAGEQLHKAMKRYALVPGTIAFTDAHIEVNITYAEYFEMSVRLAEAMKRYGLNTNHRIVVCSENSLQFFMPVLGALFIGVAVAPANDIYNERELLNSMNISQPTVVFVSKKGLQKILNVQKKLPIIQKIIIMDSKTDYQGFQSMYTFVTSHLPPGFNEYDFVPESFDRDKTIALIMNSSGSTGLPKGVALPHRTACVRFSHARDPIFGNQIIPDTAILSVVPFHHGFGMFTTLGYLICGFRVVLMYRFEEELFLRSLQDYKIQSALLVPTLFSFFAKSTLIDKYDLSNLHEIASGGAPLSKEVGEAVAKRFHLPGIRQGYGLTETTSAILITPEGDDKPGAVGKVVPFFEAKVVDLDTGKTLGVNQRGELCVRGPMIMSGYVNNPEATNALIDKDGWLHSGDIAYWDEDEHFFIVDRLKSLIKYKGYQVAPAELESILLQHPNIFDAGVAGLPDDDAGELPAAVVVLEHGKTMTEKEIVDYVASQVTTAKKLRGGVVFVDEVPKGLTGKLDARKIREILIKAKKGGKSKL
On the technique in general: The purpose of a counterscreen is to sort out artefacts and off-target activity.

The nature of assay [8]: qHTS for ATAD5 Agonist screened against the NCATS CANVASS Library (AID 1347367). The essentials:
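Luminescence read-out: ATAD5-driven luciferase in stably transfected HEK 293T cells, which rises post-transcriptionally with DNA damage. Cells were exposed 16hr at 37C to test compound; a CellTiter-Fluor fluorescence read (1hr) measured viability first.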

A short description of assay [9]: J3T Cancer Cell Toxicity qHTS against the NCATS CANVASS Library (AID 1347371). Note: potency is the fitted concentration of half-maximal effect. The procedure, abridged: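 Cells plated at 500 per well, compounds pin-transferred, plates incubated 72 hr at 37C, then CellTiterGlo added and luminescence read to measure ATP content.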
Assay [10] concerns the target Nuclear receptor subfamily 1 group I member 3 (Homo sapiens) (UniProt Q14994). The experiment in a line: qHTS for Constitutive Androstane Receptor (CAR) Agonist screened against the NCATS CANVASS Library (AID 1347373).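 Note: every well also contained 1.5 µM PK11195 alongside the test compound.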 The essentials:
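HepG2-hCAR-CYP2B6 cells, 2500/well, attached 4hr; cpd + PK11195 1.5uM final; 24hr 37C 5% CO2. CellTiter-Fluor viability read, then ONE-Glo luminescence for CAR activation.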

The nature of assay [11]: qHTS for Hypoxia signaling pathway (HIF-1) agonists against the NCATS CANVASS Library (AID 1347375). The essentials:
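ME-180 HRE-bla reporter cells; 2,000/well, 0.5% dialyzed FBS; cpd added after 5 h, 17 h 37C/5% CO2; CCF4-AM 2 h RT; FRET 460/530 nm; CellTiter-Glo viability same wells, 30 min.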

A short description of assay [12]: 10-beta competent E. coli microbial cell viability qHTS against the NCATS CANVASS Library (AID 1347376). Note: series mostly up to about 46 µM. The essentials: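 E. coli 10-beta, 0.2 OD; cpds 11-pt; o/n 37C, 5% CO2; BacTiter-Glo 20 min RT; luminescence (ATP) = viable cells. Daunomycin ctrl.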
The nature of assay [13]: Inflammasome Signaling qHTS Counterscreen: IL-1-beta AlphaLISA counterscreen against the NCATS CANVASS Library (AID 1347381).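 Note: cell-free check with purified IL-1β in medium and no THP-1 cells; series mostly up to about 57 µM.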 The procedure, abridged:
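Cell-free interference check: compounds added to medium spiked with 4 pg purified IL-1β. Anti-IL-1β acceptor beads (6 ug/mL) with 0.6 nM biotinylated antibody added for 1 h at RT, then streptavidin donor beads (24 ug/mL) for 30 min in the dark. AlphaLISA read at 680/615 nm.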

Assay [14] is described as follows: Cytotoxicity qHTS for assessment of Hepg2 cells membrane integrity screened against the NCATS CANVASS Library (AID 1347387). The essentials: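 qHTS, 11-pt conc. series, 0.59 nM - 46 uM final; HepG2 2000 cells/well, overnight attachment; 5 hr compound exposure 37C/5% CO2; CytoTox-ONE, 10 min RT; fluorescence ex560/em590 = LDH from damaged membranes.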
Assay [15] is described as follows: Redox Reaction Profiling qHTS: Assay Interference Panel against the NCATS CANVASS Library (AID 1347401). Note: potency is the fitted concentration of half-maximal effect. The procedure, abridged: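 Cell-free redox surrogate: 5 uM resazurin + 200 uM DTT, 50 mM HEPES pH 7.3/50 mM NaCl; cpds pinned, 11-pt qHTS; Ex525/Em598 read t0 and t=15 min, dark.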

Results filed as inconclusive are left out. The source made the active and inactive calls. Calls come from the whole dose curve; as a rule, active = well fitted curve in the direction sought with a large enough effect; inconclusive = small, poorly fitted or top-dose-only effect, or another doubt; inactive = no such curve, though single readings can be large; an effect the other way counts as inactive or inconclusive.

Sequence of Nuclear receptor subfamily 1 group I member 3 (Homo sapiens) (Q14994 whole entry, looked up): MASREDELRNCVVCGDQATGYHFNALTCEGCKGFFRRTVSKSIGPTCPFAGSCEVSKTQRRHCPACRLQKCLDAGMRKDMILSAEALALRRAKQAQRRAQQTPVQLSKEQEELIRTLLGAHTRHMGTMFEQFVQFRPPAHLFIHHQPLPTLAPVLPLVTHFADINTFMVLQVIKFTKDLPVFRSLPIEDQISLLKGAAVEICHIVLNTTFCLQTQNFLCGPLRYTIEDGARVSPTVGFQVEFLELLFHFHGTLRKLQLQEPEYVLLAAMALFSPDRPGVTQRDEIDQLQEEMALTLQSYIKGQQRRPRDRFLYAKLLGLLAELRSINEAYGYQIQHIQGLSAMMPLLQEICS

Regarding `C[C@]12CCC3[C@@H](CC[C@@H]4C[C@@H](O)CC[C@]34CO)[C@@]1(O)CC[C@@H]2C1=CC(=O)OC1` (stereo not given in full), the compound was classed as inactive in assay [1], in [2], in assay [3], in assay [4], in assay [5] and in assay [6]. The outcome in assay [11], in assay [12], in assay [13] and in assay [14] was inactive. The Potency entry in [7], in [8], in assay [10] and in assay [15] was “inactive” in each case. Besides, the Potency in assay [9] was 2.96 µM (active).
Consider `CCCC[C@@H]1CC[C@H]2CCCC(CCCO)N12` (stereo not given in full), for which the compound was classed as inactive in assay [1], in assay [2], in assay [3], in [4], in assay [5] and in assay [6]. Moreover, the result in [11], in assay [12], in assay [13] and in assay [14] was inactive. Further, the Potency result in [7], in assay [8], in assay [9], in assay [10] and in assay [15] was “inactive” throughout.
Consider `O[C@H]1C=C[C@@]23CCN(Cc4cc5c(cc42)OCO5)[C@@H]3C1`, for which the result in assay [1], in assay [2], in assay [3], in [4], in assay [5] and in [6] was inactive. The compound was classed as inactive in [11], in assay [12], in assay [13] and in assay [14]. Moreover, the Potency entry in assay [7], in assay [8], in assay [9], in assay [10] and in [15] was “inactive” throughout.
In the case of `C[C@]12CC(O)C3[C@@H](CCC4C[C@@H](O)CC[C@@]43CO)[C@@]1(O)CC[C@@H]2C1=CC(=O)OC1` (stereo not given in full), the result in [1], in [2], in assay [3], in [4], in assay [5] and in assay [6] was inactive. For the same compound, the outcome in [11], in assay [12], in [13] and in assay [14] was inactive. For the same compound, the Potency entry in assay [7], in [8], in assay [10] and in assay [15] was “inactive” in each case. In assay [9], the Potency was 14.8 µM (active).
Take `C/C(=C\[C@H](C)C(=O)C[C@H](O)CC1CC(=O)NC(=O)C1)[C@@H]1OC(=O)/C=C/CC/C=C/C=C/[C@@H]1C`: the outcome in assay [1], in assay [2], in [3], in [4], in [5] and in assay [6] was inactive. Besides, the call in assay [11], in [12], in assay [13] and in assay [14] was inactive. For the same compound, the Potency result in assay [7], in [8] and in assay [10] was “inactive” in each case. In addition, the Potency is 0.264 µM (active) in [9] and 24.1 µM (active) in assay [15].
On to `CO[C@H]1C[C@H](O[C@H]2[C@@H](O)C[C@H](O[C@H]3CC[C@]4(C=O)[C@H]5CC[C@]6(C)C(C7=CC(=O)OC7)CC[C@]6(O)[C@@H]5CC[C@]4(O)C3)O[C@@H]2C)O[C@H](C)[C@H]1O[C@H]1C[C@@H](OC)[C@@H](O[C@@H]2O[C@H](CO)[C@@H](O)[C@H](O)[C@H]2O)[C@@H](C)O1` (stereo not given in full), for which the compound was called inactive in [1], in assay [2], in assay [3], in assay [4], in assay [5] and in assay [6]. Besides, the compound was called inactive in assay [11], in [12], in assay [13] and in [14]. Also, the Potency entry in assay [7], in assay [8], in assay [10] and in [15] was “inactive” in each case. Moreover, the Potency in assay [9] was 0.332 µM (active).
